# Laboratory results taken from PubChem BioAssay AID1986 (Sanford-Burnham Center for Chemical Genomics, 2009).
# “And” between values parts separate entries of the source, which are not always exact repeats. Equal values may be shown once. The campaign covered roughly 290,000 compounds. About 890 (0.31%) were called active. Rule as the data show it: active = inhibition mostly above about 52% (no sharp cut-off); inactive = mostly below about 76%. Only a selection was taken, and actives are over-represented in it overall. Where a structure was tested more than once in an assay, its records may differ in their call.
# Assay: inhibitors of HIV fusion peptide binding, primary screen, biochemical, uHTS, fluorescence dequenching (AID 1986)
# Details: cell-free peptide binding, 30 min, stronger effect = higher value
# [1] = measured here: repeat confirmation average inhibition, at 18.6 µM
SMILES,inhibition (at 20 µM),inhibition [1]
Cc1ccc(CSc2nnc(SCC(=O)N/N=C/C=C/c3ccco3)s2)cc1,46.7% (inactive),–
CCOC(=O)c1nc2sc3c(c2c(=O)[nH]1)CCCC3,0.4% (inactive) and 2.4% (inactive),–
CN(C)/C=C1/C=C(C=O)OC1=O,-0.5% (inactive),–
COc1ccc(OC)c(-c2c3cc(O)c(=O)cc-3oc3cc(O)c(O)cc23)c1,122% (active),–
Cc1cc2oc(=O)cc(-c3cc4ccccc4o3)c2cc1O,21% (inactive),–
Cc1c2cc(O)c(=O)cc-2oc2cc(O)c(O)cc12,150% (inactive) and 61.1% (active),–
O=Cc1ccc2noc(-c3ccc(Cl)cc3)c2c1,28.2% (inactive),–
CCN(CC)S(=O)(=O)c1cc(NS(=O)(=O)c2cccc(C(=O)O)c2)ccc1C,1.4% (inactive),–
O=C1/C(=C/c2cccnc2)Sc2ccccc21,9.2% (inactive),–
O=S(=O)(O)c1cccc2c(N=Nc3ccc(O)c4ncccc34)cccc12,64.9% (active),–
O=C(COC(=O)c1ccc(S(=O)(=O)N2CCOCC2)cc1)NC1CCCC1,0.3% (inactive),–
COc1ccc(/C=c2\s/c(=C/C(=O)c3ccc(C)cc3)[nH]c2=O)c(OC)c1,47.8% (inactive),–
COc1ccc(/C=N/N=C2/NC(=O)C(CC(=O)O)S2)cc1OCc1ccc(Cl)cc1 (stereo unspecified),44% (inactive),–
COc1cc(C(C)=O)ccc1COc1ccc(C(=O)O)cc1OC,2.1% (inactive),–
Cc1ccccc1CN1C(=O)C(C)S/C1=N/N=C/c1ccco1 (stereo unspecified),4.6% (inactive),–
O=[N+]([O-])c1ccc(/C=C/C2=NN(c3ccccc3)C(c3ccco3)C2)cc1 (stereo unspecified),35% (inactive),–
COc1ccc(CC(=O)Nc2cc(C)c3c(=O)oc4ccccc4c3n2)cc1,-0.2% (inactive),–
Cc1ccc(N=C2NC(=O)/C(=C\c3ccco3)S2)cc1,57.5% (active),–
COc1ccc2c(Cl)c(C(=O)NN)sc2c1,1.3% (inactive),–
Cc1ccc(/C=N/NC(=O)c2ccccc2OCc2cccc(Br)c2)o1,-2.8% (inactive),–
O=C(O)c1cc(C(=O)O)cc(-c2ccc(/C=c3/sc4nc5ccccc5n4c3=O)o2)c1,63.3% (active),–
CCCOc1ccc2c(CC)cc(=O)oc2c1C,-0.2% (inactive),–
COc1ccc(/C=C/c2cccc[n+]2C)c(O)c1,2.7% (inactive),–
CN1CC=C2C(C#N)=C(N)C(C#N)(C#N)[C@H](c3ccoc3)[C@H]2C1,0.3% (inactive),–

SMILES,inhibition (at 20 µM),inhibition [1]
COc1ccc2cc(C#N)c(N3CCOCC3)nc2c1,2.4% (inactive),–
Cc1[nH]n(-c2ccccc2)c(=O)c1/C=C1/C=c2ccccc2=N1,-2.5% (inactive),–
CCc1ccc[n+](-c2[nH]c(=O)sc2/C=N/NC([S-])=Nc2ccccc2)c1,57% (active),–
COc1cc(/C=C2\SC(=Nc3ccccc3)N(Cc3ccco3)C2=O)ccc1OC(C)C(=O)O (stereo unspecified),34.6% (inactive),–
COCCn1c(SCc2cc(C(C)=O)ccc2OC)nc2cc(Cl)ccc2c1=O,-2.4% (inactive),–
CCCNC(=O)Cn1c(=O)/c(=C\c2ccc(-c3ccc([N+](=O)[O-])cc3)o2)s/c1=C\C(=O)C(C)(C)C,145% (inactive),–
Clc1ccc(-c2nnc(Sc3nc4ccccc4o3)c3ccccc23)cc1,-0.2% (inactive),–
CN1CC=C2C(C#N)=C(N)C(C#N)(C#N)[C@H](c3cccs3)[C@H]2C1,25.9% (inactive),–
O=C(Nc1cccc(Cl)c1)c1cc(N=Nc2ccc([N+](=O)[O-])cc2Cl)ccc1O,52.8% (active),–
O=C(NCCN1C(=O)S/C(=C\c2ccc(OC(F)F)cc2)C1=O)[C@@H]1CCCN1C(=O)c1cccs1,0.1% (inactive),–
CC(=O)Nc1sc(N/N=C/c2ccc(C)cc2)nc1-c1ccc(C)cc1,-3% (inactive),–
Cc1ccc(C)c(NC(=O)CSc2nnc(CNC(=O)c3ccco3)n2C)c1,-1.8% (inactive),–
N#CC(c1ccccc1)C1CCN(Cc2ccccc2)CC1 (stereo unspecified),0.8% (inactive),–
CC(C)(C)C1C/C(=C/c2ccccn2)C(=O)/C(=C/c2ccccn2)C1 (stereo unspecified),3.1% (inactive),–
COC(=O)CN1C(=S)N(c2ccc(OC)cc2)C(=O)/C1=C/c1ccc(N2CCOCC2)cc1,73.4% (active),–
COc1cnc(N(C)C)nc1Sc1cccc(Cl)c1,1.2% (inactive),–
COc1cccc(-c2nc(Cc3ccc(OC)c(OC)c3)no2)c1,2.1% (inactive),–
O=C1OC(c2ccc(F)cc2)=C/C1=C\c1ccc([N+](=O)[O-])o1,77.6% (active),–
Cc1ccccc1/C=C1\SC(=S)N(/N=C/c2cc([N+](=O)[O-])ccc2O)C1=O,26.8% (inactive),–
CCCN(C(=O)COc1ccc(Cl)cc1Cl)c1c(N)n(Cc2ccccc2)c(=O)[nH]c1=O,5.9% (inactive),–
COc1cc(-c2cc(=O)c3ccccc3o2)ccc1O,-1.9% (inactive),–
CCC(C)NC(=O)CN1C(=O)NC2NC(=O)NC21 (stereo unspecified),0.8% (inactive),–
Nc1c(-c2cccc(Cl)c2)cnn1-c1ccccc1,-1.8% (inactive),–
COc1ccc(-c2cc(C(=O)Nc3ccc(S(=O)(=O)Nc4onc(C)c4C)cc3)c3ccccc3n2)cc1,64.1% (inactive),40.8%

SMILES,inhibition (at 20 µM),inhibition [1]
CC(/C=C1\SC(=S)N(NC(=O)c2ccc(C)cc2)C1=O)=C\c1ccccc1,6.4% (inactive),–
Cc1cc(C)c(N=Cc2c(O)n(-c3nccs3)c(=O)c3ccccc23)c(C)c1,0.6% (inactive),–
COc1cc(/C=C2/C(=N)N3C(=NC2=O)SN=C3S(=O)(=O)C(C)C)ccc1OC(=O)c1ccco1,37.9% (inactive),–
Cc1ccc(S(=O)(=O)CCSc2cccc(C(=O)O)c2)cc1,0.9% (inactive),–
CC(=O)CSc1ccc(-c2nc3cc(C)c(C)cc3[nH]2)cn1,0.7% (inactive),–
CC(C)CSC1=NSC2=NC(=O)/C(=C\c3ccccc3)C(=N)N12,46.5% (inactive),–
Oc1oc(-c2ccccc2)nc1C=Nc1ccccc1,-1.4% (inactive),–
COCCn1c(SCC(=O)N2CCCc3ccccc32)nnc1-c1ccoc1C,-1.1% (inactive),–
O=C(Nc1ccccc1C(=O)O)c1cccc(N2C(=O)c3ccccc3C2=O)c1,2.5% (inactive),–
COC(=O)c1nn(-c2ccccc2)c(Sc2ccc(OC)cc2)c1/C=N/O,2.7% (inactive),–
CN(CC(=O)Nc1ccc(C(N)=O)cc1)CC(=O)Nc1ccccc1Br,0.7% (inactive),–
Cc1cc(C)c2nc(-c3ccccn3)cc(C(=O)Nc3ccc(S(=O)(=O)Nc4onc(C)c4C)cc3)c2c1,70.5% (active),–
O=C(c1cc(-c2ccco2)nn1-c1cccc(Cl)c1)N1CCCCC1,15% (inactive),–
CC(C)C1Nc2ccc(C(=O)O)cc2C2C=CCC21 (stereo unspecified),50.1% (active),–
Cc1ccn2c(Nc3ccccc3)c(-c3ccccn3)nc2c1,-2.6% (inactive),–
COc1ccc(O)c(C(=O)c2cnc3nc4ccccc4n3c2)c1,28.4% (inactive),–
CSc1ncc(CN2CCCC(C(=O)c3ccc(C(C)(C)C)cc3)C2)cn1 (stereo unspecified),2.1% (inactive),–
CCOc1ccc(N2C(=O)C3Sc4[nH]c(=O)sc4C(c4ccc(OC)c(OC)c4)C3C2=O)cc1 (stereo unspecified),15.2% (inactive),–
O=C1CC(NNC(=O)c2ccccc2)C(=O)N1 (stereo unspecified),-0.3% (inactive),–
Cc1ccc(C2C(C#N)=C(N)SC(N)=C2C#N)c(C)c1,-3.6% (inactive),–
COCCN1C(=O)/C(=C/c2ccc(Oc3ccc([N+](=O)[O-])cn3)c(OC)c2)SC1=Nc1ccccc1,0.3% (inactive),–
CCOC(=O)c1cc(-c2cccs2)nc2c1c(C)nn2-c1ccccn1,-2.7% (inactive),–
O=C1/C(=C\c2ccco2)SC(=S)N1C1CCS(=O)(=O)C1 (stereo unspecified),40.7% (inactive),–
CCCCCC/C(C)=C1/SC(=S)NC1=O,24.4% (inactive),–

SMILES,inhibition (at 20 µM),inhibition [1]
CC1CCc2c(sc(NC(=O)C3c4ccccc4Oc4ccccc43)c2C(N)=O)C1 (stereo unspecified),-1.5% (inactive),–
COc1cc(C(=O)NCC(=O)N/N=C(/C)c2cccs2)cc(OC)c1OC,-1.2% (inactive),–
COc1cc2ccccc2cc1C(=O)NC(=S)Nc1ccc(C(=O)O)cc1,53.8% (inactive),2.1%
CCOc1ccc(-c2nn(-c3ccccc3)cc2/C=C2\SC(=S)N(Cc3ccco3)C2=O)cc1,17.3% (inactive),–
CC(C)N1CC=C2C(C#N)=C(N)C(C#N)(C#N)C(c3ccccc3)C2C1 (stereo unspecified),86.9% (active),–
C[n+]1ccc(/C=C/c2c[nH]c3ccccc23)cc1,82.6% (active),–
COc1cc(/C=N/N=C2/NC(=O)C(CC(=O)O)S2)ccc1OCc1ccc(Cl)cc1 (stereo unspecified),51.8% (active),–
O=C(COC(=O)c1ccc2c(c1)C(=O)N(Cc1ccco1)C2=O)NCC(F)(F)F,1.5% (inactive),–
O=S(=O)([N-]c1nc2ccccc2nc1-[n+]1ccccc1)c1ccccc1,9.8% (inactive),–
O=C(CSC1=NCCS1)N1CCCC1,4.9% (inactive),–
COc1ccc(C(=O)Nc2ccnn2C2CCN(C(=O)c3cnsn3)CC2)cc1,-1.2% (inactive),–
Cc1ccc(NC(=O)C2CCN(S(=O)(=O)c3ccc4c(c3)CCCC(=O)N4)CC2)c(Br)c1,1.8% (inactive),–
CCOC(=O)C(C)c1nc2ccccc2[nH]c1=O (stereo unspecified),-0.4% (inactive),–
O=[N+]([O-])c1ccc(N=Nc2c(O)[nH]c3ccc(F)cc23)cc1,6.3% (inactive),–
Cc1cccc(Nc2nc(C)cc(C)n2)c1,1.1% (inactive),–
O=C(N/N=C/c1ccc(-c2ccc(Cl)c(C(=O)O)c2)o1)c1cc2c(ccc3ccccc32)o1,50.3% (active),–
COc1ccc(/C=N\NC(=O)c2ccccc2Br)cc1COc1c(F)c(F)cc(F)c1F,0.6% (inactive),–
CC1=N/C(=C/c2ccco2)C(=O)O1,41.7% (inactive),–
Cc1ccc(S(=O)(=O)N/N=C/c2cc([N+](=O)[O-])ccc2O)cc1[N+](=O)[O-],17.1% (inactive),–
CCOc1ccc2nc(NC(=O)C34CC5CC(CC(NC(C)=O)(C5)C3)C4)sc2c1,-1.2% (inactive),–
Cc1nc2c(C(=O)NCc3ccccc3Cl)c[nH]n2c(=O)c1Cl,49.3% (inactive),–
O=C(O)c1ccc(Cl)cc1Nc1nc2cc(Cl)ccc2o1,67.6% (active),–
